# From PubChem BioAssay (NCATS)
# Inconclusive results are not listed. Entries that show only a call come without a potency. A structure can be active in one record and inactive in another. Calls of active or inactive are those of the source. Unless noted, calls come from the whole dose curve.
# Assays:
# [1] = qHTS for Inhibitors of the Functional Ribonucleoprotein Complex (vRNP) of Lassa (LASV) Arenavirus: LASV Primary Screen - GLuc reporter signal (AID 1347082; calls by dose curve; tested in HEK293 reporter line; note: nearly all actives have a fitted effect of over 60% in size; note: potency is the fitted concentration of half-maximal effect)
# [2] = qHTS for Inhibitors of the Functional Ribonucleoprotein Complex (vRNP) of Lassa (LASV) Arenavirus: Viability assay - alamar blue signal for LASV Primary Screen (AID 1347083; calls by dose curve; tested in HEK293 reporter line; note: nearly all actives have a fitted effect of over 80% in size; note: potency is the fitted concentration of half-maximal effect)
# [3] = qHTS for Inhibitors of the Functional Ribonucleoprotein Complex (vRNP) of Lymphocytic Choriomeningitis Arenaviruses (LCMV): Viability assay - alamar blue signal for LCMV Primary Screen (AID 1347085; calls by dose curve; tested in HEK293 reporter line; note: nearly all actives have a fitted effect of over 80% in size; note: potency is the fitted concentration of half-maximal effect)
# [4] = molecular target: Nucleoprotein (Lymphocytic choriomeningitis virus (strain Armstrong)) (UniProt P09992); assay: qHTS for Inhibitors of the Functional Ribonucleoprotein Complex (vRNP) of Lymphocytic Choriomeningitis Arenaviruses (LCMV): LCMV Primary Screen - GLuc reporter signal (AID 1347086); note: nearly all actives have a fitted effect of over 70% in size; note: potency is the fitted concentration of half-maximal effect
# Chain of Nucleoprotein (Lymphocytic choriomeningitis virus (strain Armstrong)) (P09992 whole entry, looked up): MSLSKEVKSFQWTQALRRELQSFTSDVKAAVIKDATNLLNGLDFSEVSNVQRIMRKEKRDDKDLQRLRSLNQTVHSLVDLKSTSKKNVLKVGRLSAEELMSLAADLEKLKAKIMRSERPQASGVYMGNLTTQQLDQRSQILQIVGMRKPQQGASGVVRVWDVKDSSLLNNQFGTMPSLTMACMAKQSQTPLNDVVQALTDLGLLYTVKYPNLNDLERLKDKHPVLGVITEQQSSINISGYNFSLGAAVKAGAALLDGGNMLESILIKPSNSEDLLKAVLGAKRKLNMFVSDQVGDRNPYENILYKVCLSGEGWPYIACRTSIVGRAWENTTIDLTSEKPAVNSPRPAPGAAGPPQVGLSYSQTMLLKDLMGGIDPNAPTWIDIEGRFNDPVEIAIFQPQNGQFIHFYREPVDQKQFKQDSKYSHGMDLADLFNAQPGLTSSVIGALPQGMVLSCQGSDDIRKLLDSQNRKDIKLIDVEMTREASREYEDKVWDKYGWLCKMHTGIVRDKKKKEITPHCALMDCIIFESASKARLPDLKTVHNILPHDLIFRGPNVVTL
# [5] = Primary qHTS for small molecule stabilizers of the endoplasmic reticulum resident proteome: Secreted ER Calcium Modulated Protein (SERCaMP) assay (AID 1508630; active = well fitted curve in the direction sought with a large enough effect; an effect the other way counts as inactive or inconclusive)
# In short: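 The SH-SY5Y reporter protocol was run at 3 concentrations up to 38.3 uM (primary) or 11 concentrations (follow-up): 16 h compound, 100 nM thapsigargin for 4 h, then extracellular luciferase luminescence.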
# [6] = Confirmatory qHTS to identify inhibitors of SARS-CoV-2 cell entry (AID 1645844); note: potency is the fitted concentration of half-maximal effect; nearly all actives have a fitted effect of over 45% in size
# In short: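 Using stable human ACE2 Expi293F cells, compounds preincubated 1 hr before spike pseudoparticle infection; luciferase signal after 48 hr at 37C, 5% CO2, normalised to spike PP and no-fusion-protein PP wells.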
# [7] = Cytotoxicity counterscreen for inhibitors of SARS-CoV-2 cell entry (AID 1645845); note: nearly all actives have a fitted effect of over 50% in size
# In short: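 After a 15 min room-temperature ATPLite 1step step, luminescence reflected ATP remaining in HEK293-ACE2 cells exposed to compound for 1 h plus 48 h at 37 C, with percent activity set by cell and no-cell controls.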
# [8] = Primary qHTS to identify inhibitors of SARS-CoV-2 cell entry (AID 1645846); settings: activity change, negative = inhibition: at 57.1 µM (top of the series) unless noted; note: nearly all actives have a fitted effect of over 45% in size
# In short: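 Data are normalized to wells receiving SARS-CoV-2-S pseudoparticles and those given bald particles. Entry signal was luciferase luminescence in stable hACE2 Expi293F cells, 48 hr post-infection, after 1 hr compound pretreatment.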
# [9] = VSVG counterscreen qHTS to identify inhibitors of SARS-CoV-2 cell entry (AID 1645847); note: potency is the fitted concentration of half-maximal effect; nearly all actives have a fitted effect of over 65% in size
# In short: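 Counterscreen using VSV-G (not spike) pseudotyped MLV particles on ACE2-expressing Expi293F cells after 1 h compound preincubation; infection ran 48 h at 37 °C. Data normalized to VSV-G PP and bald-PP wells.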
# [10] = Counterscreen qHTS for small molecule stabilizers of the endoplasmic reticulum resident proteome: GLuc-NoTag assay (AID 1508627; active = well fitted curve in the direction sought with a large enough effect; an effect the other way counts as inactive or inconclusive)
# In short: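 Secreted GLuc lacking the SERCaMP modification is measured in SH-SY5Y cells exposed to compound for 19 h and then to thapsigargin (100 nM, 4 h) to deplete ER calcium; hits retested at 11 concentrations, up to 76.6 uM.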
# [11] = molecular target: Cytochrome P450 3A4 (Homo sapiens) (UniProt P08684); assay: qHTS Assay for Inhibitors and Substrates of Cytochrome P450 3A4 (AID 884; active = well fitted curve in the direction sought with a large enough effect; an effect the other way counts as inactive or inconclusive; note: nearly all actives have a fitted effect of over 50% in size; note: potency is the fitted concentration of half-maximal effect)
# Chain of Cytochrome P450 3A4 (Homo sapiens) (P08684 whole entry, looked up): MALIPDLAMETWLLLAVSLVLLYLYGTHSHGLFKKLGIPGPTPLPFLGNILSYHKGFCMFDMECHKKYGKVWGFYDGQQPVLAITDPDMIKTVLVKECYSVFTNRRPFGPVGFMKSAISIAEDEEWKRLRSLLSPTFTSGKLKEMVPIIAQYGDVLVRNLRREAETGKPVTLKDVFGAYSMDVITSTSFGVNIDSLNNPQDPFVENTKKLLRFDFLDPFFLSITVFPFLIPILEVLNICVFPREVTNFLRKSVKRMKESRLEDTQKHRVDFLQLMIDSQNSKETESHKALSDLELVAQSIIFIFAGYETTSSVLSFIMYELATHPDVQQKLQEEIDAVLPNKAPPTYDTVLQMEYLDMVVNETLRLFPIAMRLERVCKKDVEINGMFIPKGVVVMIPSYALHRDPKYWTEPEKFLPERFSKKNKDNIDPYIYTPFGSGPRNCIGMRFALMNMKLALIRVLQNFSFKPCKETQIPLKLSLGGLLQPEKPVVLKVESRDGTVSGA
# In short: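 Luminescent readout of luciferin produced by CYP3A4 (20 nM) dealkylation of Luciferin-PPXE, 25 uM (its KM). NADPH-driven reaction ran 60 min at RT after 10 min compound preincubation; data scaled to 57 uM ketoconazole as 100% inhibition.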
# [12] = molecular target: Cytochrome P450 3A4 (Homo sapiens) (UniProt P08684); assay: qHTS Assay for Activators of Cytochrome P450 3A4 (AID 885; active = well fitted curve in the direction sought with a large enough effect; an effect the other way counts as inactive or inconclusive; note: nearly all actives have a fitted effect of over 65% in size)
# In short: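 Activators are scored by enhanced luminescence from CYP3A4 conversion of luciferin-PPXE (25uM, equal to KM) to luciferin, after 60 min at RT with an NADPH-regenerating system.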
# [13] = Confirmation and Secondary Assay for Modulators of Hemoglobin Beta Chain Splicing at IVS2 654 locus (AID 910; active = well fitted curve in the direction sought with a large enough effect; an effect the other way counts as inactive or inconclusive;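 note: per-well total GFP intensity by laser scanning cytometry after 2-day treatment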)
# In short: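 HeLa cells stably carrying EGFP interrupted by mutant beta-globin IVS2-654 intron (CMV-driven) were treated with compound for 2 days at 37C; corrected splicing was scored as total peak GFP intensity per well (488 nm excitation, 500-520 nm emission).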
# [14] = Confirmation and Secondary Assay for Modulators of Hemoglobin Beta Chain Splicing at IVS2 705 locus (AID 930; active = well fitted curve in the direction sought with a large enough effect; an effect the other way counts as inactive or inconclusive;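 note: HeLa cells stably expressing the EGFP-705 splicing reporter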)
# In short: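 Restored EGFP fluorescence after 2-day compound exposure reports splicing correction in IVS2-705 EGFP reporter HeLa cells; positive control was 500 nM splice-blocking PNA oligo. Signal measured as well total peak GFP intensity (488 nm excitation).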
# [15] = qHTS Assay for Lipid Storage Modulators (AID 1519); settings: Drosophila S3 cells, BODIPY lipid droplet/cell ratio, laser cytometry, cells loaded with oleic acid
# In short: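 Cells seeded at 5,000 per well were treated with compounds over a concentration series and loaded with oleic acid (400 uM, as added). Lipid droplet fluorescence (488 nm excitation, 500-530 nm channel) was read by laser-scanning cytometry and normalized to 20 uM Triacsin C.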
# [16] = molecular target: Ubiquitin carboxyl-terminal hydrolase 1 (Homo sapiens) (UniProt O94782); assay: Inhibitors of USP1/UAF1: Pilot qHTS (AID 504865; active = well fitted curve in the direction sought with a large enough effect; an effect the other way counts as inactive or inconclusive;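 note: rhodamine fluorescence freed from ubiquitin-rhodamine substrate followed over time; top concentration of the series differs between compounds; nearly all actives have a fitted effect of over 35% in size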)
# Chain of Ubiquitin carboxyl-terminal hydrolase 1 (Homo sapiens) (O94782 whole entry, looked up): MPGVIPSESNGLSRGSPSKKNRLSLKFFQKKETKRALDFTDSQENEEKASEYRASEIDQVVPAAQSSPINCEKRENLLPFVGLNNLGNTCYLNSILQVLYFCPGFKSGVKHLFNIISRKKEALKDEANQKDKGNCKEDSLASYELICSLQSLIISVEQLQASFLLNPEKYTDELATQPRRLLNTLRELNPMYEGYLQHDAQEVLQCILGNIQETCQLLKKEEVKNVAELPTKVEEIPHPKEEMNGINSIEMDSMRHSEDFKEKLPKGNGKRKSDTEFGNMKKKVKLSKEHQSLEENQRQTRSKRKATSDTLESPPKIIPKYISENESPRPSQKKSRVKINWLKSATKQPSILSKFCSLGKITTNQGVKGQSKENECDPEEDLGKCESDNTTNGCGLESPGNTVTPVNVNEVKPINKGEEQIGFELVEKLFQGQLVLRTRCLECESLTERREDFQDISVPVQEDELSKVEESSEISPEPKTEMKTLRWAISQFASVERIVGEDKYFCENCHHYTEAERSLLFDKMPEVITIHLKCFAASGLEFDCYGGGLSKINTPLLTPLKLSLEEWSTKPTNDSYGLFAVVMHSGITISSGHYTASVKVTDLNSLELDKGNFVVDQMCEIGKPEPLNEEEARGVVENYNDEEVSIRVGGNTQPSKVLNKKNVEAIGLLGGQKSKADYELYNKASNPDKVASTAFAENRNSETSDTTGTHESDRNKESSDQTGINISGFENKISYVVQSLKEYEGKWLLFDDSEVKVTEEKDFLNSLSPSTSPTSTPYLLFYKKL
# In short: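 Kinetic fluorescence assay: 1nM USP1/UAF1, 15 min compound preincubation, then 150nM Ub-Rho; 480/540 nm.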
smiles,measurement,setting,value
COC(=O)C1=CO[C@@H](C)[C@@H]2CN3CC[C@]4(C(=O)Nc5c4ccc(OC)c5OC)[C@H]3C[C@H]12,Potency,[1],inactive
same,Potency,[2],inactive
same,Potency,[3],inactive
same,Potency,[4],inactive
same,Potency,[5],inactive
CC1(C)OC1COc1c2occc2cc2ccc(=O)oc12 (stereo not given),Potency,[1],inactive
same,Potency,[2],inactive
same,Potency,[3],inactive
same,Potency,[4],inactive
same,Potency,[5],inactive
CS(=O)(=O)N(Cc1ccco1)CC(O)Cn1c2ccccc2c2ccccc21 (stereo not given),Potency,[1],inactive
same,Potency,[2],inactive
same,Potency,[3],inactive
same,Potency,[4],inactive
same,Potency,[6],6810 nM (active)
same,Potency,[7],inactive
same,"activity change, negative = inhibition",[8],-37.4%
same,Potency,[9],429 nM (active)
COc1ccc(C(=O)CC2(O)C(=O)Nc3c(Cl)ccc(Cl)c32)cc1 (stereo not given),Potency,[1],24300 nM (active)
same,Potency,[2],1530 nM (active)
same,Potency,[3],432 nM (active)
same,Potency,[4],2730 nM (active)
same,Potency,[7],inactive
OC[C@@H]1[C@@H](O)[C@H](O)[C@H]2[C@@H](O)CCN21,Potency,[1],inactive
same,Potency,[2],inactive
same,Potency,[3],inactive
same,Potency,[4],inactive
same,Potency,[10],inactive
CC(C)c1cc(C(C)C)c(CC(=O)NS(=O)(=O)Oc2c(C(C)C)cccc2C(C)C)c(C(C)C)c1,Potency,[1],inactive
same,Potency,[2],inactive
same,Potency,[3],inactive
same,Potency,[4],inactive
same,Potency,[7],inactive
C=CC1CN2CCC1CC2C(O)c1ccnc2ccccc12 (stereo not given),Potency,[11],25.1 µM (active) and inactive
same,Potency,[12],inactive
same,Potency,[13],inactive
same,outcome,[14],inactive
same,"activity change, negative = inhibition",[15]; at 57.5 µM (top of the series),8.66% (inactive)
same,max response,[15]; measured here: cell count channel max response,10.9%
same,max response,[15]; measured here: lipid channel max response,22.1%
same,Potency,[16],inactive
same,Potency,[1],inactive
same,Potency,[2],inactive
same,Potency,[3],inactive
same,Potency,[4],inactive
